HepG2 tox = qHTS for Inhibitors of TGF-b: Cytotox Counterscreen. HepG2 CAGA-GFP viability, ATP luminescence, 18 h. Potency, µM (highest dose often 46.1 µM), inactives show top-dose activity change, negative = cytotoxicity, usual class: cytotoxic. actives 0.76% (n = 410,000)
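CellTiter-Glo luminescence gave cytotoxicity after 18 hours at 37 degrees C. The cells were HepG2 CAGA-GFP in 1% FBS DMEM, stimulated with 500 pg/mL TGF-beta after compound addition. %Activity was normalised to no-cell wells (complete cell-killing) and DMSO (no toxicity), and curves were fitted and classified.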
ATXN2 expr inh = Primary qHTS for Inhibitors of ATXN expression. HEK-293 ATXN2-luciferase reporter, luminescence, 24 h. actives 0.72% (n = 360,000). AID 1745845, 2022. Potency, µM (series often up to 57 µM), inactives show at the top dose activity change, negative = inhibition, usual class: inhibitors; note: % is set by controls: 0 for no effect and ±100 for the full control effect; nearly all actives have a fitted effect of over 55% in size
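ATXN2-luciferase reporter cells (luciferase flanked by upstream and downstream ATXN2 gene portions) were treated 24 h at 37 °C with compounds at up to 57 uM. SteadyGlo luminescence gave expression; GF-AFC fluorescence gave viability.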
HttQ103 aggreg = qHTS Multiplex Assay to Identify Dual Action Probes in a Cell Model of Huntington: Aggregate Formation (GFP); actives 1.1% (n = 220,000); AID 1688, 2009; PC12 HttQ103-GFP aggregates, Acumen cytometry, 40 h; Potency, µM (titrated, usually from 46.1 µM), without a hit: at the highest dose activity change, negative = inhibition, usual class: inhibitors; note: % is set by controls: 0 for no effect and ±100 for the full control effect; nearly all actives have a fitted effect of over 60% in size
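PC12/HTTQ103-GFP, ecdysone-inducible; teb 100 nM; cpd qHTS titration; GFP aggregates read on laser cytometer, Ex 488/Em 500-530 nm.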
TGFb inhibitor = qHTS for Inhibitors of TGF-b; HepG2 CAGA-GFP TGF-b/SMAD3 reporter, GFP fluorescence, 18 h; TGF-beta stimulated, 500 pg/mL final; Potency, µM (top dose mostly 46.1 µM), for the others: top-dose activity, negative = inhibition, most hits filed as inhibitors; actives 1.2% (n = 410,000); AID 588855, 2011; note: % is set by controls: 0 for no effect and ±100 for the full control effect; nearly all actives have a fitted effect of over 65% in size
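Inhibition was scored as loss of TGF-beta-induced (500 pg/mL final, 18 hours, 37 degrees C) GFP in HEPG2 cells carrying a CAGA-GFP reporter, in DMEM with 1% FBS. Well GFP was summed per cell; Activity was normalised to unstimulated and stimulated DMSO wells, then concentration-response fitting.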
HTT cytoprotect = qHTS Multiplex Assay to Identify Dual Action Probes in a Cell Model of Huntington: Cytoprotection (ATP) | PC12 HTT-Q103 induced, cytoprotection, ATP luminescence, 40 h | Potency, µM (series often up to 56.4 µM), for inactives: cytoprotection (ATP increase), hits mostly activators | actives 0.14% (n = 230,000) | AID 1471, 2008; note: % of control where 0% means no effect; nearly all actives have a fitted effect of over 45% in size
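Compounds added alongside 100 nM tebufenozide, which induces toxic Q103 huntingtin exon 1-GFP in stable PC12 cells; surviving cells quantified by luminescent ATP measurement. Medium: phenol red-free DMEM, 5% equine and 5% calf serum.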
S2 tox = Viability Counterscreen for Primary qHTS for Inhibitors of ATXN expression; actives 0.49% (n = 400,000); Potency, µM (series often up to 56.7 µM), most hits filed as cytotoxic; S2 cells (HEK-293 line with an ATXN2-luciferase reporter) viability, CellTiter-Fluor protease fluorescence, 24 h; note: nearly all actives have a fitted effect of over 40% in size
* hit, by the source's call; i = inactive; ? = inconclusive; / = not tested or not shown; ! = a repeat was not active; [ ] = remark or other dose. Shown are actives, neighbours in structure and some others; about 2.8% of the full set was active somewhere. Calls come from the whole dose curve; as a rule, active = well fitted curve in the direction sought with a large enough effect; inconclusive = small, poorly fitted or top-dose-only effect, or another doubt; inactive = no such curve, though single readings can be large; an effect the other way counts as inactive or inconclusive. Potency is the fitted concentration of half-maximal effect.

SMILES | HepG2 tox | ATXN2 expr inh | HttQ103 aggreg | TGFb inhibitor | HTT cytoprotect | S2 tox
COC(=O)c1c(OCc2ccccn2)cc(=O)n2c1CCN(Cc1ccc3c(c1)CCCN3C)CC2 | / | / | / | / | / | i
CCOc1ccc(NC(=S)N2CCCN(Cc3cc(C)ccc3C)C2)cc1 | -18% | / | 28µM* | ? | -46% | ?
Cc1cnc(/C=C/c2ccc(N(C)C)cc2)cn1 | -28% | / | / | -27% | / | /
CC(C)c1ccc(NC(=O)C2Cc3c(-c4ccc5c(c4)OCO5)ccnc3O2)cc1 (stereo unspecified) | -6% | 7% | / | 27% | / | ?
CC(C)(CNC(=S)NCCc1ccccc1)CNC(=S)NCCc1ccccc1 | -39% | ? | ? | 16µM* | -18%[10 µM] | ?
COCCCN1C(=O)c2[nH]nc(-c3ccccc3O)c2C1c1ccc(OCc2ccccc2)cc1 (stereo unspecified) | -112% | / | / | 20µM* | / | /
Cc1cccc(C2=NN(c3ccccc3)[C@H](CO)[C@H]2c2ccc(F)cc2)c1 | -93% | 0% | / | 20µM* | -171% | /
CC(C)(C)NC(=O)COC(=O)CNC(=O)C1CCCCC1 | 11% | / | / | 7% | / | /
COc1ccccc1OCc1ccc(C(=O)N2N=C(C(F)F)CC2(O)C(F)F)o1 (stereo unspecified) | 0% | 14% | 25% | 8% | 6% | i
COc1ccc(-n2nc3c(N4CCC(C(=O)NCc5cccc(C)c5)CC4)nnc(C)c3c2C)cc1 | -4% | / | / | ? | / | ?
O=C1/C(=C/c2ccco2)SC(=S)N1C1CCS(=O)(=O)C1 (stereo unspecified) | -9% | / | 4.5µM* | -9% | -98%[10 µM] | ?
CC1CCCCN1C(=O)COC(=O)c1ccc(S(C)(=O)=O)c([N+](=O)[O-])c1 (stereo unspecified) | 7.9µM* | / | / | ? | / | /
O=C(NCCCN1CCN(CCCNC(=O)c2ccc(F)cc2)CC1)c1ccc(F)cc1 | -6% | 12% | 13% | -6% | 6%[10 µM] | i
CCOc1cc(/C=C2\CCC/C(=C\c3cc(Cl)c(O)c(OCC)c3)C2=O)cc(Cl)c1O | 7.9µM* | 8.9µM* | 6%[9.22 µM] | 5µM* | -67% | 16µM*
COc1ccc2c(c1)CCc1c(C(=O)NCc3ccc(Cl)cc3)noc1-2 | -5% | -6% | -10%[9.22 µM] | -8% | -14% | i
CCCCNC(=O)c1cc2c(-c3ccc(Cl)cc3)nn(C)c2s1 | -23% | 9% | -11% | 9% | -17% | i
C[N+]12CCCC[C@@H]1CCC(=C(c1cccs1)c1cccs1)C2 (stereo partly specified) | / | / | -24% | / | -22% | /
CC(CCC(C)[n+]1cccc(Br)c1)[n+]1cccc(Br)c1 (stereo unspecified) | 7% | / | / | -1% | / | /
Cc1ccc2ccc3c(c2n1)NS(=O)(=O)c1ccc(C(F)(F)F)cc1-3 | 4% | / | / | 7.1µM* | / | /
Cc1noc2ncnc(Sc3c(Cl)cccc3Cl)c12 | 11µM* | 7% | -1% | ? | 27%[10 µM] | i
Cc1cc(NCCCn2ccnc2)n2nc(C)c(-c3ccccc3)c2n1 | -26% | 44% | -9% | -8% | -50% | i
COc1ccc(Cl)cc1NC(=O)C1CC(=O)N(C2CCCCC2)C1 (stereo unspecified) | -6% | 3% | / | -5% | / | i
Cc1nc(C)c(CC(=O)N2CCOc3ccc(CN4CCN(c5ccccn5)CC4)cc3C2)s1 | / | / | / | / | / | i
Cc1cc(NC(c2cccnc2)c2ccc3cccnc3c2O)no1 (stereo unspecified) | 4% | 4µM* | ? | -29% | -86% | i
O=[N+]([O-])c1ccc(C=C2c3ccccc3-c3ccccc32)cc1 | -62% | / | / | ? | / | /
SMILES | HepG2 tox | ATXN2 expr inh | HttQ103 aggreg | TGFb inhibitor | HTT cytoprotect | S2 tox
NC(=O)CC(NC(=O)Cc1cccc2ccccc12)c1ccc(N2CCCCCC2)c([N+](=O)[O-])c1 (stereo unspecified) | -17% | -12% | / | -28% | / | ?
CCOc1ccc(-n2cc(C(=O)N3CCC(C)CC3)c3cc(OC)c(OC)cc3c2=O)cc1 | -36% | 1% | 10% | 13µM* | 5% | i
CNC(=O)c1cc(Oc2ccc(NC(=O)Nc3ccc(Cl)c(C(F)(F)F)c3)cc2)ccn1 | 16µM*! | 18µM*! | ? | ? | -95% | 16µM*
CC(C)Nc1oc(-c2ccccc2)nc1-c1cccc2ccccc12 | / | / | / | / | -27% | /
Cc1ccsc1/C=C/C1=Cc2c(sc(NC(=O)CSc3n[nH]c(N)n3)c2C#N)C(C)(C)C1 | 13µM* | ? | 12%[9.22 µM] | 10µM* | 33% | i
COc1cccc(Nc2sc(C(=O)c3ccc(Cl)cc3)c(N)c2C(=O)NCCc2ccc(OC)c(OC)c2)c1 | -33% | ? | / | ? | / | ?
Cc1cccc(NC(=S)NC2CCSc3ccccc32)c1 (stereo unspecified) | -25% | 3% | / | ? | / | i
Cc1ccc(Sc2nnc(Cc3ccccc3)c3ccccc23)cc1 | 18µM* | ? | 33%[9.22 µM] | 14µM* | 2%[10 µM] | i
Cc1ccc(N(C(=O)Cc2cccs2)C(C(=O)NC2CCCCC2)c2ccccn2)cc1C (stereo unspecified) | -53% | -17% | -19% | ? | 35%[10 µM] | 28µM*
C[C@H]1CN([C@@H](C)CO)C(=O)Cc2cc(NC(=O)Nc3ccccc3)ccc2O[C@H]1CN(C)Cc1ccccc1 | -82% | ? | / | ? | / | 28µM*
C=CCc1cccc(/C=N/NC(=O)CCC(=O)Nc2ccc(C)cc2)c1O | -39% | 14µM* | ? | -42% | -13%[10 µM] | i
COc1ccccc1N1C(=O)C2CC(C)=C(C)CC2C1=O (stereo unspecified) | -7% | 1% | 2% | -3% | -10%[10 µM] | i
COc1ccc(C2C=C3CN(C(=O)OC(C)(C)C)S(=O)(=O)C3CC2OC(=O)c2cccc(C)c2)cc1 (stereo unspecified) | 15% | / | / | -1% | / | /
COc1ncccc1C(=O)N1CCOc2ccc(C(O)C(c3ccccc3)c3ccccc3)cc2C1 (stereo unspecified) | / | / | / | / | / | i
Cc1noc(C)c1-c1nc(NCc2cccs2)c2ccccc2n1 | / | / | / | / | -73% | /
Cc1cc(C)nc(-n2ncc3c2CCCC3=O)n1 | 2% | / | ? | -1% | 25µM* | i
Cc1ccc(/C=C/C(=O)N2CCN(c3ccc(F)cc3)CC2)o1 | -6% | -16% | 16% | -6% | 22%[10 µM] | i
